Experimental findings from PubChem BioAssay are described below.

A short description of assay [1]: polyglutamine-triggered caspase-3 activation inhibitors, cell-based (AID 1583). The following applies: polyglutamine-induced caspase-3 activation, cell assay; stronger effect = higher value;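 tested at 10 µM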.
The nature of assay [2]: suppressors of polyQ aggregation in yeast, 75Q-TubU reporter (AID 1593). The following applies: Yeast 75Q polyglutamine aggregation reporter.
Assay [3] is described as follows: rescue of polyQ-huntingtin neuronal dysfunction in worms, whole organism, C. elegans mechanosensory neurons, N-terminal huntingtin (AID 1599). The following applies: touch response, stronger effect = higher value.
Assay [4] is described as follows: inhibitors of mitochondrial cytochrome c release, biochemical, purified mitochondria (AID 1603).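 Further: mouse liver mitochondria challenged with calcium chloride; signal normalized to the plate average as 100%.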 The following applies: stronger effect = lower value.
Assay [5] can be described thus: inhibitors of polyQ protein aggregation (AID 1604). The following applies: polyglutamine-induced protein aggregation inhibition assay; stronger effect = higher value; tested at 2.5 µM.
Assay [6] in a line: enhancers of glutamate uptake in motor neurons, MN-1 cell line (AID 1612).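 Further: tested at 1 µM final; 0% = mean of DMSO vehicle wells on each plate; positive means more glutamate uptake than control and negative means less.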 The following applies: MN-1 motor neuron cells, stronger effect = higher value.
Assay [7] is described as follows: reducers of polyQ inclusions in PC12 cells, cell-based, NGF-treated PC12, GFPQ80 (AID 1614).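 Further: lower means fewer inclusions and 0 means no inclusions at all.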 The following applies: PC12 NGF-treated GFP-polyQ80 inclusion reduction.
Assay [8] is described as follows: suppressors of polyglutamine aggregation in yeast, 75Q-TubH (AID 1616). The following applies: S. cerevisiae 75Q-TubH polyglutamine aggregation suppression; stronger effect = higher value.
A short description of assay [9]: liver-stage malaria parasite growth inhibition, primary screen, cell-based, HepG2, luciferase luminescence, HepG2 viability (AID 624349; in the data active means parasite load remaining mostly below about 12%, no sharp cut-off; inactive means mostly above about 10%;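 further: 100% = mean of DMSO negative control wells on the same plate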). The following applies: P. berghei liver stage in HepG2, luciferase luminescence, concentration not given here; parasite load remaining: stronger effect = lower value; viability: measured here: HepG2 viability without parasites.
In assay [10] the target is 6-phosphogluconate dehydrogenase, decarboxylating (Homo sapiens) (UniProt P52209). The assay can be described thus: 6PGD enzyme inhibitors, primary screen, biochemical, human, recombinant enzyme, NADPH absorbance (AID 1159550;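 active means at least 20% inhibition of 6-phosphogluconate dehydrogenase activity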). The following applies: recombinant 6PGD, NADPH absorbance 341 nm; at 10 µM; stronger effect = higher value.
Chain of 6-phosphogluconate dehydrogenase, decarboxylating (Homo sapiens) (P52209 whole entry, looked up): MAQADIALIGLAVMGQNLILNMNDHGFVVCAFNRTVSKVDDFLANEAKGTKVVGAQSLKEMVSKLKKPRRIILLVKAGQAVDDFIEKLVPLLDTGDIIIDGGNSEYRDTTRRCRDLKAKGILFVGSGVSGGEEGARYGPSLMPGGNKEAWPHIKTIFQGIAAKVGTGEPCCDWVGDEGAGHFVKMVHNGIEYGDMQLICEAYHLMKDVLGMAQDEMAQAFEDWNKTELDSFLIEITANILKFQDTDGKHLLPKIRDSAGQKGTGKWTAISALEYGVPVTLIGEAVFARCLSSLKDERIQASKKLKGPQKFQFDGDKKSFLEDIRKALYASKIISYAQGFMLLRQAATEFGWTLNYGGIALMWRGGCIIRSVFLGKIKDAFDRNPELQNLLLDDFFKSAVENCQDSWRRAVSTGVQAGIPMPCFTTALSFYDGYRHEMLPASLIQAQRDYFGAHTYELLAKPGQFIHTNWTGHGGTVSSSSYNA
Assay [11] in a line: differential killing of epithelial or mesenchymal cells, primary screen, imaging, PC-3E GFP, TEM4-18 mCherry, co-culture (AID 1345086;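 active means compounds killing one labelled cell type while sparing the other, by normalised counts and ratio limits, not self-fluorescent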;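 on all read-outs here: cells exposed to compound for 72 h before imaging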;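 on red/green cell ratio (normalised): normalised mesenchymal count divided by normalised epithelial count so high means epithelial killing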). The following applies: imaging cell counts, at 1 µM; for red/green cell ratio (normalised): actives lie on both sides, counts scaled to control wells, 1 = unselective.
Assay [12] is described as follows: sensitizers of A549 cells to miR-34 induction, primary screen, imaging, A549 dox-inducible miR-34, nuclei and caspase counts (AID 1347080). The following applies: A549 miR-34 inducible, Hoechst nuclei count, 48 h.
Assay [13] in a line: survival rescue of mitochondrial mutant cells in low glucose, primary screen, MELAS cybrids, Rieske KO mouse fibroblasts, CellTiter-Glo (AID 1508586;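 active means mean z-score across replicates of 1.96 or higher in either the MELAS or the Rieske mutant cell line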;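 further: z relative to plate mean and SD of compound and empty wells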). (ATP-based viability assays read luminescence as a measure of living cells.)
Assay [14] concerns the target NAD(+) hydrolase SARM1 (Homo sapiens) (UniProt Q6SZW1). In words: SARM1 TIR NADase inhibitors, cell lysate, NAD-Glo luminescence (AID 1508614;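 active means compound whose remaining NAD level is above about 45 nM, limit read from the data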). The following applies: SAM-TIR HEK293T lysate NADase, at 1 µM, stronger effect = higher value.
Assay [15] deals with Mitogen-activated protein kinase 7 (Homo sapiens) (UniProt Q13164). In words: ERK5 transactivation activators in reporter cells, primary screen, cell-based, HTS (AID 1508626;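 active means luciferase signal above three times the same-plate solvent-only control wells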;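 further: luciferase driven by Gal4-ERK5 fusion binding five Gal4 sites before minimal TATA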). The following applies: HeLa Gal4-ERK5 transactivation, 18 h, at 5 µM, stronger effect = higher value.
Chain of Mitogen-activated protein kinase 7 (Homo sapiens) (Q13164 whole entry, looked up, the tested form may be a part): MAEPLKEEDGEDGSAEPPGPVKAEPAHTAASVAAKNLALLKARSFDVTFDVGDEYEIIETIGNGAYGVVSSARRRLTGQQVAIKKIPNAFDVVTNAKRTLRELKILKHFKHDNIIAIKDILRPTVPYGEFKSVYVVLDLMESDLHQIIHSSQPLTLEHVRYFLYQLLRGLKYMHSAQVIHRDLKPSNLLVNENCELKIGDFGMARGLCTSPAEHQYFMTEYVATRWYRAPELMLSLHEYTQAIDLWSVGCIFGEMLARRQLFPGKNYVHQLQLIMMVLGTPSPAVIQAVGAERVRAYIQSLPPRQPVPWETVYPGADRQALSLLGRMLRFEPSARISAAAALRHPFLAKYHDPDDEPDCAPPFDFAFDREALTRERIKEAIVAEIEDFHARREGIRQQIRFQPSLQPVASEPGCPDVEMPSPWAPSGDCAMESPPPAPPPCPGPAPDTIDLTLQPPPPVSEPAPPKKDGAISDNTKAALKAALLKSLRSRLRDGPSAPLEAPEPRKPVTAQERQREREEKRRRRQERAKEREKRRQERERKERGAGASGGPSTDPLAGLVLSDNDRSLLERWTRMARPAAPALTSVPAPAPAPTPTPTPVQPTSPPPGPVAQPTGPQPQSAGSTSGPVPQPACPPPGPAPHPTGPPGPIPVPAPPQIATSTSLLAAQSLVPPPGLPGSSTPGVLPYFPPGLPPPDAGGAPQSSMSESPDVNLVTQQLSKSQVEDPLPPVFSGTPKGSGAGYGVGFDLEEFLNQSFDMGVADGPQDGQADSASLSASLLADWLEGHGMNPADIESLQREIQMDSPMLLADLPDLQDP
Assay [16] in a line: circadian clock period modulators, cell-based, LOPAC library, luminescence reporter (AID 2774; call rule not given here;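 further: values are relative to mean of DMSO wells on each plate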). The following applies: circadian reporter cells, at 7 µM, actives lie on both sides.
Assay [17] concerns Hepatitis C virus NS3 helicase. In words: HCV NS3 helicase inhibitors, primary screen, biochemical, fluorescence polarization, LOPAC1280 library (AID 687035; in the data active means inhibition above about 37%). The following applies: Purified HCV NS3 helicase, Cy5-dT15 ssDNA binding fluorescence polarization; stronger effect = higher value; concentration not given here. In general terms: In fluorescence polarisation assays a small probe gives low polarisation when free and higher when bound to something large.

Assay [18] in a line: phospholipid biosynthesis inhibitors in animal cells, primary screen, cell-based, LOPAC library, screen 4 (AID 1347384; call rule not given here). The following applies: phospholipid biosynthesis inhibition screen, at 10 µM.
Assay [19] can be described thus: viability rescue of complex I mutant cybrids, primary screen, cell-based, galactose medium, ATP luminescence (AID 1645843;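 active means z-score of at least 1.8 in each of two replicates, scored against plate mean and spread of sample wells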;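 further: positive z means more ATP and so rescue of galactose-driven cybrid death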). The following applies: complex I mutant cybrid cells, 72 h, stronger effect = higher value.
Where [20] appears, read: measured here: epithelial PC-3E GFP cell survival.
The mark [21] stands for this setting: measured here: mesenchymal TEM4-18 mCherry cell survival.
Setting [22] is: stronger effect = lower value, cell number ratio, induced over uninduced.
Where [23] appears, read: measured here: relative caspase fold change +Dox/-Dox.
The mark [24] stands for this setting: measured here: total cells with miR-34 induction, stronger effect = lower value.
[25] abbreviates: measured here: total cells without miR-34 induction.
Where [26] appears, read: MELAS cybrid survival, CellTiter-Glo 48 h, stronger effect = higher value.
The mark [27] stands for this setting: Rieske KO mouse fibroblast survival, CellTiter-Glo 72 h.

Where “and” joins values, the source holds several entries; their conditions need not be identical. Equal entries are not always repeated. For some of these results: Results with a measured potency or affinity are listed apart. Calls of active or inactive are those of the source.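 How the source made its calls, unless noted: active means compounds whose cell count with miR-34 switched on is under 0.7 times the count with it off; inactive means the rest.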

Chain of NAD(+) hydrolase SARM1 (Homo sapiens) (Q6SZW1 whole entry, looked up, the tested form may be a part): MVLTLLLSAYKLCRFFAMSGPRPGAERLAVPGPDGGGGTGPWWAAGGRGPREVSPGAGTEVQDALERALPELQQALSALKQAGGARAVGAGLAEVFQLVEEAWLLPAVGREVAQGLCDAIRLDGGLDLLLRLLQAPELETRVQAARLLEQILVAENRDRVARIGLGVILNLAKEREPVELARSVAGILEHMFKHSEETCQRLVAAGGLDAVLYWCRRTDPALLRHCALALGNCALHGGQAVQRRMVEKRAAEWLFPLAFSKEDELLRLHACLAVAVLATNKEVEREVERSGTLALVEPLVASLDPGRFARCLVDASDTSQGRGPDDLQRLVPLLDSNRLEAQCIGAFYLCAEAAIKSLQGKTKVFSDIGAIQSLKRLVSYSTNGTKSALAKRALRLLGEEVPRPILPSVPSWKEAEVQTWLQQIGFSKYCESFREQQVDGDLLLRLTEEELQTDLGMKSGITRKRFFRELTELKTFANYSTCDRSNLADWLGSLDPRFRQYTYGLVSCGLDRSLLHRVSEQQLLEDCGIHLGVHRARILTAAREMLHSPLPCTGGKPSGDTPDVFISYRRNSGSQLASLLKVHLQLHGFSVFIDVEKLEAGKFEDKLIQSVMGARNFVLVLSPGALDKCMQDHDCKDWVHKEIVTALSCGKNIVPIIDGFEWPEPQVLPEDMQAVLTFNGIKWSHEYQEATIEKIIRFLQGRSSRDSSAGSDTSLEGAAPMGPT

For the compound `NC(=O)c1ccc[n+]([C@@H]2O[C@H](COP(=O)([O-])OP(=O)(O)OC[C@H]3O[C@@H](n4cnc5c(N)ncnc54)[C@H](O)[C@@H]3O)[C@@H](O)[C@H]2O)c1`, the inhibition (in general, the drop in the measured response relative to a control, in per cent) was 7.61% in [1] and 10.6% (inactive) in [10]. The score in [2] was 1.51. In [3], this compound had a rescue above control of 2.62. Further, the cytochrome c release ratio in assay [4] stood at 0.91. This compound showed an inhibition of aggregation in [5] of 63.6%. The glutamate uptake change in [6] was found to be 28.3%. The same compound returned an inclusion score in assay [7] of 2. In assay [8], this compound showed an aggregation suppression score of 1.51. In addition, in assay [9], the parasite load remaining was 87.2% (inactive) and 76.6% (inactive). The viability – broadly, a read-out of living cells in per cent, often relative to untreated cells – in assay [9] was 103% and 92.6%. Further, the red/green cell ratio (normalised) in assay [11] is 0.97 (inactive). Besides, the normalised cell number in [11] (setting [20]) stood at 1.17; in [11] (setting [21]) it was 1.14. Also, the fold change in assay [12] (setting [22]) was 0.824 (inactive) and 0.891 (inactive); in assay [12] (setting [23]) it was 1.3 and 1.13. The cell count in [12] (setting [24]) is 8060 and 11500; in assay [12] (setting [25]), 9780 and 12900. Moreover, the results for the z-score in assay [13] (setting [26]) and in [13] (setting [27]) were -1.2 (inactive) and 0.344, respectively. The remaining NAD in assay [14] is 183 nM (active). Moreover, the luciferase signal in assay [15] is 72 AU (inactive).

On to `NCCCS(=O)(=O)O`, for which the inhibition was -8.14% in assay [1], -1% (inactive) in assay [17] and 6.14% (inactive) in [10]. In assay [2], this compound registered a score of 1.19. In [3], this compound showed a rescue above control of -7.13. Also, the cytochrome c release ratio in [4] came out at 1.17. The inhibition of aggregation in [5] is 80.3%. Moreover, in [6], the glutamate uptake change was 3.02%. In [7], this compound displayed an inclusion score of 2. In [8], this compound came in with an aggregation suppression score of 1.7. In assay [16], the period change was 0.415 h (inactive). In addition, in [9], the parasite load remaining is 106% (inactive). In [9], the viability was determined as 72.2%. For the same compound, the red/green cell ratio (normalised) in assay [11] is 0.83 (inactive). Besides, the normalised cell number in assay [11] (setting [20]) was determined as 1.23; in assay [11] (setting [21]), 1.02. The fold change in assay [12] (setting [22]) is 0.922 (inactive); in assay [12] (setting [23]) it was 2.79. In addition, the values for the cell count in assay [12] (setting [24]) and in assay [12] (setting [25]) were 6500 and 7050, respectively. The outcome in assay [18] was inactive. Also, in assay [15], the luciferase signal is 56 AU (inactive). Besides, the z-score in assay [19] is 0.265 (inactive).

Turning to `NCCCCC(=O)O`, in assay [16], the period change is 0.155 h (inactive). Moreover, in assay [9], the parasite load remaining is 89.3% (inactive). Moreover, the viability in assay [9] worked out at 71.9%. For the same compound, the inhibition in assay [17] was -1% (inactive); in assay [10], -7.89% (inactive). For the same compound, the red/green cell ratio (normalised) in [11] was 0.85 (inactive). For the same compound, the normalised cell number in assay [11] (setting [20]) was 1.1; in assay [11] (setting [21]), 0.94. Further, the figures for the fold change in assay [12] (setting [22]) and in assay [12] (setting [23]) were 1 (inactive) and 1.48, respectively. In addition, the cell count in assay [12] (setting [24]) and in [12] (setting [25]) was 10300 in each case. Further, in assay [18], the compound was called inactive. The luciferase signal in [15] is 52 AU (inactive). Besides, the z-score in [19] is 0.885 (inactive).

As to `OCc1c[nH]c2ccccc12`, in assay [10], the inhibition was 14.9% (inactive). In addition, the red/green cell ratio (normalised) in assay [11] is 0.93 (inactive). Besides, the results for the normalised cell number in [11] (setting [20]) and in assay [11] (setting [21]) were 0.91 and 0.84, respectively. Moreover, the fold change was 0.978 (inactive) in assay [12] (setting [22]) and 0.867 in assay [12] (setting [23]). Moreover, the figures for the cell count in assay [12] (setting [24]) and in [12] (setting [25]) were 8210 and 8390, respectively. In addition, the z-score in assay [13] (setting [26]) is -0.392 (inactive); in [13] (setting [27]), -0.0559. Further, the luciferase signal in assay [15] is 88 AU (inactive).

Consider `Cn1c(=O)[nH]c2ncn(C)c2c1=O`, for which the inhibition in assay [1] is 15.7%; in [17], -3% (inactive); in [10], -14.1% (inactive). The same compound had a score in assay [2] of 1.32. Also, the rescue above control in [3] was -11.3. In addition, the cytochrome c release ratio in [4] is 1.26. Further, in assay [5], the inhibition of aggregation was found to be 52.4%. Also, the glutamate uptake change in assay [6] came out at 1.28%. The inclusion score in assay [7] turned out to be 2. This compound showed an aggregation suppression score in assay [8] of 1.3. Further, in [16], the period change is -0.1 h (inactive). Besides, the red/green cell ratio (normalised) in assay [11] is 0.89 (inactive). Moreover, the values for the normalised cell number in assay [11] (setting [20]) and in assay [11] (setting [21]) were 1.01 and 0.9, respectively. For the same compound, the fold change in [12] (setting [22]) is 0.988 (inactive); in assay [12] (setting [23]) it was 1.17. For the same compound, the cell count turned out to be 9800 in assay [12] (setting [24]) and 9920 in assay [12] (setting [25]). Moreover, in assay [18], the call was inactive. In addition, in [19], the z-score was 0.31 (inactive).
